Results on 13 compounds are retold here after PubChem BioAssay.

The test system of assay [1] is XIP peptide (Xip251-270) binding. Nature of the assay: XIP fragment 251-270 binding compounds – biochemical, small-molecule microarray, fluorescence 635/667 nm, 0.1 µg/mL protein, primary screen (AID 1182). The following applies: fluorescent protein binding, 635 nm, higher = more signal, called active from +8 up or from −8 down.
In a further assay the test system is XIP peptide (Xip251-270). Description: compounds binding XIP fragment 251-270 – biochemical, small-molecule microarray, fluorescence 635/667 nm, 0.5 µg/mL protein, primary screen (AID 1183). The following applies: fluorescence 635 nm, higher = more signal.
Assay [2] can be described thus: blood-stage malaria parasite viability loss – strain 3D7, DAPI fluorescence, 100 nL, primary screen (AID 1184).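 Note: parasites grown inside human red blood cells in medium with human serum.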 The following applies: P. falciparum 3D7 growth, 3 d, higher = more signal.
Assay [3] deals with Homeobox protein Hox-A13 (Mus musculus) (UniProt Q62424). Description: disruptors of Hoxa13 oligonucleotide interaction – biochemical, fluorescence polarization, labeled oligonucleotide, primary screen (AID 1185). The following applies: Hoxa13:DNA binding, 15 min, higher = more signal, called active from +8 up or from −8 down. A general note: In fluorescence polarisation assays a small probe gives low polarisation when free and higher when bound to something large.
Chain of Homeobox protein Hox-A13 (Mus musculus) (Q62424 whole entry, looked up): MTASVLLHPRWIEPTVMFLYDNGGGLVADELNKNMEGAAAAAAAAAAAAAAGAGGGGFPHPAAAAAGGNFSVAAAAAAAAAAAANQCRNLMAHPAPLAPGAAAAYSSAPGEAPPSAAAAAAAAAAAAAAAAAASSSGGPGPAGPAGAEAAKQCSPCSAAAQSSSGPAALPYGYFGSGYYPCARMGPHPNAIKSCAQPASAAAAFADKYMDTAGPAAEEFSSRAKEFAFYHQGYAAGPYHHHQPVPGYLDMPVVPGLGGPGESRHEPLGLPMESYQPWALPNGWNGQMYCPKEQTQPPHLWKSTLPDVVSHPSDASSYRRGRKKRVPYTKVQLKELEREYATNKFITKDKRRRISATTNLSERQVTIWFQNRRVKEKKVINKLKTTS

The nature of assay [4]: blockers of DNA damage checkpoint Chk1 activation – imaging, HeLa, hydroxyurea, phospho-Chk1 antibody, percent positive cells, primary screen (AID 1186). The following applies: hydroxyurea-induced phospho-Chk1 immunofluorescence imaging, higher = more signal.
The nature of assay [5]: blockers of DNA damage checkpoint Chk1 activation – imaging, HeLa, hydroxyurea, phospho-Chk1 nuclear intensity, primary screen (AID 1187). The following applies: hydroxyurea-induced phospho-Chk1 immunofluorescence imaging, higher = more signal.

Calls of active or inactive are those of the source. Unless noted, the rule behind the calls is not given here.

For `O[C@@H](Cc1ccccc1)[C@@H](/C=C/C1CC1)N(CC#Cc1ccccc1)Cc1cccc(Cl)c1`, the composite z-score was -0.16 (inactive) in assay [1] and -0.646 with XIP peptide (Xip251-270). Besides, the z-score in assay [2] was -1.27; in assay [3], 0.493 (inactive); in assay [4], 0.0959 (inactive); in assay [5], 0.043 (inactive).
As to `COc1ccc(C#Cc2ccc3c(c2)[C@]2(C(=O)N3)[C@H](c3ccc(O)cc3)N3[C@H](c4ccccc4)[C@H](c4ccccc4)OC(=O)[C@H]3[C@@H]2C(=O)O)cc1`, the composite z-score in assay [1] was -0.101 (inactive); in the assay on XIP peptide (Xip251-270) it was 0.83. Besides, the z-score in assay [2] was -1.23; in assay [3], -5.22 (inactive); in assay [4] it was -0.368 (inactive); in assay [5] it was -0.664 (inactive).
With `Cc1ccc(S[C@]2(C(=O)NCC(F)(F)F)CC(=O)N(Cc3ccccc3C(F)(F)F)[C@@H]2c2ccc(CO)cc2I)cc1`, the values for the composite z-score (in assay [1]; with XIP peptide (Xip251-270)) were -0.485 (inactive) and -0.0347, respectively. The z-score is -0.115 in assay [2], -2.45 (inactive) in assay [3], 0.504 (inactive) in assay [4] and 1.27 (inactive) in assay [5].
Consider `COc1ccc(CCN2C(=O)[C@@]3(Cc4ccccc42)c2ccccc2C(=O)N(Cc2ccccc2OC)[C@H]3c2ccc(CO)cc2)cc1`, for which the values for the composite z-score (in assay [1]; in the assay on XIP peptide (Xip251-270)) were -0.22 (inactive) and 0.425, respectively. Further, the z-score in assay [2] is -1.39; in assay [3] it was -0.208 (inactive); in assay [4], -0.154 (inactive); in assay [5], 0.0689 (inactive).
In the case of `COCCCNC(=O)[C@]1(CCS(=O)(=O)c2ccccc2)N=C(c2ccc(OCCCO)cc2)O[C@@H]1c1ccccc1CN=[N+]=[N-]`, the composite z-score in assay [1] was 1.51 (inactive); in the assay with XIP peptide (Xip251-270), 0.814. The z-score in assay [2] is -2.3; in assay [3], -3.61 (inactive); in assay [4], -0.684 (inactive); in assay [5] it was -0.618 (inactive).
Turning to `COCC1=C2[C@@H](CCc3ccccc3)OB(O)C[C@@H]2[C@@H]2C(=O)C=CC(=O)[C@@H]2C1`, the composite z-score in assay [1] was 0.796 (inactive); in the assay with XIP peptide (Xip251-270), -0.154. The z-score in assay [2] is -1.28; in assay [3] it was -6.27 (inactive); in assay [4], 0.162 (inactive); in assay [5], 0.398 (inactive).
Turning to `CN(C)CCCCNC(=O)[C@@H]1C[C@@H]2C(=O)N[C@@H](Cc3ccccc3)C(=O)N2[C@@H]1c1cccc(OCCO)c1`, the composite z-score was 0.096 (inactive) in assay [1] and 0.762 with XIP peptide (Xip251-270). Moreover, the z-score in assay [2] is 0.0546; in assay [3] it was -3.94 (inactive); in assay [4], -1.08 (inactive); in assay [5] it was -0.295 (inactive).
Turning to `[N-]=[N+]=Nc1ccccc1[C@H]1OC(c2ccc(OCCCO)cc2)=N[C@@]1(CCS(=O)(=O)c1ccccc1)C(=O)NCCN1CCOCC1`, the composite z-score was 0.345 (inactive) in assay [1] and 0.868 in the assay on XIP peptide (Xip251-270). Besides, the z-score in assay [2] is -2.52; in assay [3] it was -5.15 (inactive); in assay [4], 0.392 (inactive); in assay [5] it was 0.812 (inactive).
In the case of `CCOC(=O)C1=C[C@@H](c2ccccc2)N(S(=O)(=O)c2ccc(C)cc2)[C@H]1c1ccccc1Cl`, the composite z-score in assay [1] is 0.566 (inactive); in the assay with XIP peptide (Xip251-270) it was 0.307. The z-score in assay [2] was -2.02; in assay [3], 0.552 (inactive); in assay [4], -0.339 (inactive); in assay [5], -0.865 (inactive).
For the compound `O=C1OCC=C[C@H]2OC34C=CCN(Cc5ccccc5)C(=O)[C@H]3N(CCCCCCO)C(=O)[C@@H]4[C@@H]12` (stereo partly drawn), the composite z-score was 1.49 (inactive) in assay [1] and 0.295 in the assay with XIP peptide (Xip251-270). In addition, the z-score was -1.16 in assay [2], -4.53 (inactive) in assay [3], -0.584 (inactive) in assay [4] and -0.232 (inactive) in assay [5].
Regarding `COC(=O)[C@H](Cc1ccccc1)N1CC(/C=C/C2CC2)=C[C@H]1[C@H](O)Cc1ccccc1`, the values for the composite z-score (in assay [1]; with XIP peptide (Xip251-270)) were 0.444 (inactive) and 0.337, respectively. Further, the z-score in assay [2] is -1.65; in assay [3] it was -5.54 (inactive); in assay [4], -0.45 (inactive); in assay [5] it was -0.749 (inactive).
Take `CCCCCCc1nc(C2CC2)cc2c1[Si](C(C)C)(C(C)C)OC2`: the composite z-score in assay [1] is -0.18 (inactive); in the assay with XIP peptide (Xip251-270) it was 0.259. Moreover, the z-score was -1.47 in assay [2], 0.321 (inactive) in assay [3], -0.186 (inactive) in assay [4] and -0.0437 (inactive) in assay [5].
Regarding `COCCCNC(=O)[C@@]1(Cc2ccccc2N=[N+]=[N-])N=C(c2ccc(OCCCO)cc2)O[C@H]1c1ccccc1`, the composite z-score in assay [1] is 0.226 (inactive); with XIP peptide (Xip251-270), 0.818. In addition, the z-score in assay [2] is -2.49; in assay [3], -5.46 (inactive); in assay [4], 0.0251 (inactive); in assay [5] it was 0.285 (inactive).
